This is an account of results in PubChem BioAssay (EPA / NIEHS).

A word on the AC50: it is the concentration giving half of the maximal activity seen.

The nature of assay [1]: ATG_TCF_b_cat_CIS: Attagene CIS-FACTORIAL HepG2 Assay for human T-Cell-Factor with beta-catenin (TCF/b-cat) (AID 2282965). Conditions: HepG2 TCF/beta-catenin cis-reporter transcription, actives raise or lower the signal. In a few lines: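 Endogenous transcription factor activity is captured through cis-promoter reporter constructs transiently introduced into human HepG2 liver cells. Induced reporter mRNA is measured after 24 h and fitted bidirectionally relative to DMSO.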

Assay [2] in a line: ATG_TAL_CIS: Attagene CIS-FACTORIAL HepG2 Assay for human TAL Basal Promoter (AID 2282966).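 Further: background control endpoint measuring basal TAL promoter reporter mRNA not a specific factor.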 Conditions: HepG2 Attagene cis-factorial TAL promoter reporter; actives raise or lower the signal. In a few lines:
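Fluorescence of labelled reporter cDNA fragments, resolved by capillary electrophoresis, gave the readout. Human HepG2 liver cells carried transiently transfected cis-element reporter units and were treated for 24 hours; activity was fitted bidirectionally against DMSO.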

The nature of assay [3]: ATG_TGFb_CIS: Attagene CIS-FACTORIAL HepG2 Assay for human Transforming Growth Factor (TGF) (AID 2282967). Conditions: HepG2 Attagene CIS TGFb reporter, mRNA transcription; actives raise or lower the signal. In a few lines:
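Transcript-level reporter readout: HepG2 transfectants, 24 h exposure, RNA to cDNA, reporter-specific PCR, fluorescent primer extension, capillary sizing against ROX standards. Gain- or loss-of-signal relative to DMSO.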

A short description of assay [4]: ATG_VDRE_CIS: Attagene CIS-FACTORIAL HepG2 Assay for human Vitamin D Receptor Element (VDRE) (AID 2282968). Conditions: HepG2 VDRE cis-reporter transcription, actives raise or lower the signal. In a few lines: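 Reporter mRNA induction, quantified by capillary electrophoresis of fluorescently labelled RT-PCR products, was read 24 h after dosing HepG2 cells carrying transiently transfected cis-regulated reporter units; gain or loss relative to DMSO.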

Assay [5] deals with Estrogen receptor (Homo sapiens) (UniProt P03372). The assay is described as follows: ATG_ERa_TRANS: Attagene TRANS-FACTORIAL HepG2 Assay for human Estrogen Receptor alpha (ERa) (AID 2282970; active means hit-call score of the fitted dose curve at least 0.9, where 1 is the maximum). Conditions: HepG2 Attagene TRANS ERa GAL4 reporter, mRNA. In a few lines:
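Human liver HepG2, transient transfection of multiple GAL4-UAS reporter units; TRANS format (exogenous NR-Gal4 chimera). 24 h dosing. Readout: reporter mRNA, RT-PCR, 6-FAM primer extension, HpaI digest, capillary electrophoresis. Positive direction vs DMSO.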

In assay [6] the target is X-box-binding protein 1 (Homo sapiens) (UniProt P17861). Put plainly: ATG_Xbp1_CIS: Attagene CIS-FACTORIAL HepG2 Assay for human X-box Binding Protein 1 (XBP1) (AID 2282972). Conditions: HepG2 XBP1 cis-element reporter, Attagene multiplex; actives raise or lower the signal. In a few lines: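 HepG2 cells transiently transfected with multiple cis-element reporter units report endogenous TF activity; 24 h exposure, then reporter mRNA measured by RT-PCR, 6-FAM labelling, HpaI digestion and capillary electrophoresis. Bidirectional fitting versus DMSO.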
Sequence of X-box-binding protein 1 (Homo sapiens) (P17861 whole entry, looked up): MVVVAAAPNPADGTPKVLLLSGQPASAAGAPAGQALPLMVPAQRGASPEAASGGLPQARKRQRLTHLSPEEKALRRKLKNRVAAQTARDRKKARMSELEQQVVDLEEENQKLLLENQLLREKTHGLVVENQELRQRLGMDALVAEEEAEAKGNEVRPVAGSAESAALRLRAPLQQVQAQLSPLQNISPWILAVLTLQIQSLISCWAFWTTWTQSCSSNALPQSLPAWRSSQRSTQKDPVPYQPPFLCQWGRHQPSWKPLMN

The target in assay [7] is Oxysterols receptor LXR-beta (Homo sapiens) (UniProt P55055). The assay is described as follows: ATG_LXRb_TRANS: Attagene TRANS-FACTORIAL HepG2 Assay for human Liver X Receptor beta (LXRb) (AID 2282981; active means hit-call score of the fitted dose curve at least 0.9, where 1 is the maximum). Conditions: HepG2 Attagene TRANS GAL4-LXRb reporter, mRNA. In a few lines:
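Transient transfection HepG2 (multiplexed RTUs, GAL4-UAS); NR-Gal4 chimera; 24 h exposure; RNA → RT-PCR → 6-FAM primer extension → HpaI → CE; increase vs DMSO.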

Assay [8] deals with Hepatocyte nuclear factor 4-alpha (Homo sapiens) (UniProt P41235). Put plainly: ATG_HNF4a_TRANS: Attagene TRANS-FACTORIAL HepG2 Assay for human Hepatocyte Nuclear Factor 4 alpha (HNF4a) (AID 2282982; active means hit-call score of the fitted dose curve at least 0.9, where 1 is the maximum). Conditions: HepG2 HNF4a transactivation reporter, mRNA readout. In a few lines:
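Readout is fluorescent reporter-transcript fragments resolved by capillary electrophoresis after RT-PCR from HepG2 cells dosed for 24 h. Cells carried transfected GAL4-UAS reporter constructs measuring exogenous NR-GAL4 chimera activity; DMSO served as baseline.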

Assay [9] concerns the target Nuclear receptor subfamily 4 group A member 2 (Homo sapiens) (UniProt P43354). Put plainly: ATG_NURR1_TRANS: Attagene TRANS-FACTORIAL HepG2 Assay for human Nuclear Receptor Related Protein 1 (NURR1) (AID 2282985; active means hit-call score of the fitted dose curve at least 0.9, where 1 is the maximum). Conditions: HepG2 Attagene TRANS reporter, mRNA readout. In a few lines:
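Transient transfection of HepG2, human liver cells, with multiple GAL4-UAS reporter transcription units. Cells dosed 24 h, RNA isolated, reverse-transcribed, PCR-amplified, FAM-labelled, HpaI-digested, sized by capillary electrophoresis. DMSO served as negative control.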

Assay [10] concerns the target Transcriptional activator Myb (Homo sapiens) (UniProt P10242). The assay is described as follows: ATG_Myb_CIS: Attagene CIS-FACTORIAL HepG2 Assay for human Myeloblastosis (Myb) Proto-Oncogene Transcription Factor (AID 2282986). Conditions: HepG2 Attagene CIS-FACTORIAL Myb reporter transcription; actives raise or lower the signal. In a few lines: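 After 24 h of compound dosing, total RNA from transfected HepG2 cells is reverse-transcribed and the reporter sequences amplified, labeled and separated by capillary electrophoresis. Values come from bidirectional fitting against DMSO.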

Assay [11] addresses Bile acid receptor (Homo sapiens) (UniProt Q96RI1). Put plainly: ATG_FXR_TRANS: Attagene TRANS-FACTORIAL HepG2 Assay for Farnesoid X Receptor (FXR) (AID 2282979; active means hit-call score of the fitted dose curve at least 0.9, where 1 is the maximum;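 further: hits raise reporter mRNA above DMSO so AC50 marks FXR activation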). Conditions: HepG2 Attagene TRANS FXR-GAL4 reporter transcription. In a few lines: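 Transient transfection of HepG2 with multiplexed GAL4-UAS reporter units; exogenous FXR-GAL4 chimera. Dose 24 h → TriZol RNA → oligo(dT) RT → PCR, 6-FAM primer extension, HpaI cut → CE. Gain vs DMSO.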

Assay [12] can be described thus: ATG_M_32_TRANS: Attagene TRANS-FACTORIAL HepG2 Assay for M32 Transcription Factor (Internal Marker) (AID 2282984; active means hit-call score of the fitted dose curve at least 0.9, where 1 is the maximum;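 further: transcript level of a background control reporter unit measured by RT-PCR and capillary electrophoresis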). Conditions: HepG2 Attagene TRANS M32 internal marker reporter. In a few lines:
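Measures reporter mRNA induction in human HepG2 liver cells after 24 h chemical treatment. Transcripts from transiently transfected GAL4-UAS reporter units are amplified, fluorescently labelled and sized by capillary electrophoresis; gain of signal relative to DMSO.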

Assay [13] has as its target Oxysterols receptor LXR-alpha (Homo sapiens) (UniProt Q13133). Put plainly: ATG_LXRa_TRANS: Attagene TRANS-FACTORIAL HepG2 Assay for human Liver X Receptor alpha (LXRa) (AID 2282980; active means hit-call score of the fitted dose curve at least 0.9, where 1 is the maximum). Conditions: HepG2 Attagene TRANS reporter, LXRa transactivation. In a few lines: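 Transfect HepG2 with GAL4-UAS multiplex reporter constructs (TRANS format, chimeric receptor-GAL4); treat 24 h; extract RNA, reverse-transcribe, PCR-amplify, FAM-label, HpaI-digest; resolve fragments by capillary electrophoresis. Upward response vs DMSO.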

Assay [14] in a line: ATG_M_06_TRANS: Attagene TRANS-FACTORIAL HepG2 Assay for M06 Transcription Factor (Internal Marker) (AID 2282983; active means hit-call score of the fitted dose curve at least 0.9, where 1 is the maximum;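 further: reporter transcript level by RT-PCR then capillary electrophoresis fluorescence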). Conditions: HepG2 Attagene TRANS M06 internal marker reporter. In a few lines:
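Transfect HepG2 with MRTUs → dose compounds 24 h → isolate RNA, oligo(dT) RT → PCR with reporter primers → 6-FAM primer extension → HpaI digest → CE fragment analysis. Positive direction vs DMSO.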

The target in assay [15] is Steroid hormone receptor ERR1 (Homo sapiens) (UniProt P11474). Put plainly: ATG_ERRa_TRANS: Attagene TRANS-FACTORIAL HepG2 Assay for human Estrogen-Related Receptor alpha (ERRa) (AID 2282971; active means hit-call score of the fitted dose curve at least 0.9, where 1 is the maximum). Conditions: HepG2 Attagene TRANS reporter, ERRa transactivation. In a few lines:
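Reporter transcript induction was quantified by RT-PCR and capillary electrophoresis of FAM-labelled, HpaI-cut products after 24 h treatment of HepG2 cells carrying transiently transfected GAL4-UAS reporter units and an exogenous ERRa-Gal4 fusion; activity scored as increase over DMSO.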

The nature of assay [16]: ATG_GAL4_TRANS: Attagene TRANS-FACTORIAL HepG2 Assay for GAL4 (Internal Marker) (AID 2282976; active means hit-call score of the fitted dose curve at least 0.9, where 1 is the maximum). Conditions: HepG2 Attagene TRANS GAL4 internal marker reporter. In a few lines: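 First, HepG2 cells were transfected with reporter units under GAL4-UAS control. Next, they were treated with chemical for 24 h. Finally, RNA was reverse-transcribed, PCR-amplified, FAM-labelled and resolved by capillary electrophoresis, with induction scored against DMSO.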

In assay [17] the target is Estrogen-related receptor gamma (Homo sapiens) (UniProt P62508). Put plainly: ATG_ERRg_TRANS: Attagene TRANS-FACTORIAL HepG2 Assay for human Estrogen-Related Receptor gamma (ERRg) (AID 2282977; active means hit-call score of the fitted dose curve at least 0.9, where 1 is the maximum;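 further: hits increase reporter signal over DMSO so potencies reflect activators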). Conditions: HepG2 Attagene TRANS reporter, ERRg transactivation. In a few lines: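 Transfect HepG2 with multiple GAL4-UAS reporter transcription units; dose chemicals 24 h; isolate RNA, reverse-transcribe with oligo(dT), PCR-amplify, label with 6-FAM, digest with HpaI; size fragments by capillary electrophoresis. DMSO serves as negative control.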

Assay [18] has as its target Glucocorticoid receptor (Homo sapiens) (UniProt P04150). The assay is described as follows: ATG_GR_TRANS: Attagene TRANS-FACTORIAL HepG2 Assay for human Glucocorticoid Receptor (GR) (AID 2282978; active means hit-call score of the fitted dose curve at least 0.9, where 1 is the maximum;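 further: activators score as hits since higher reporter transcript over DMSO is fitted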). Conditions: HepG2 Attagene TRANS GR reporter, mRNA transcription. In a few lines: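 After 24 h incubation with test chemical, transfected HepG2 cells were lysed for RNA; reporter cDNA was amplified, FAM-labelled, HpaI-digested and sized on a capillary analyser. Signal gain relative to DMSO was scored.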

Assay [19] is described as follows: ATG_M_19_TRANS: Attagene TRANS-FACTORIAL HepG2 Assay for M19 Transcription Factor (Internal Marker) (AID 2282974; active means hit-call score of the fitted dose curve at least 0.9, where 1 is the maximum). Conditions: HepG2 Attagene TRANS-FACTORIAL M19 internal marker reporter. In a few lines: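 Transfected HepG2 (GAL4-UAS MRTUs), 24 h compound, TriZol RNA, DNase-treated RT, reporter PCR, FAM label, HpaI digest, CE fluorescence; gain vs DMSO.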

Structures are written as SMILES. Records with an inconclusive call do not appear. Activity calls are given as the source filed them. How the source made its calls, unless noted: active means hit-call score of the fitted dose curve at least 0.9, where 1 is the maximum; inactive means score below 0.9.

Sequence of Oxysterols receptor LXR-beta (Homo sapiens) (P55055 whole entry, looked up, the tested form may be a part): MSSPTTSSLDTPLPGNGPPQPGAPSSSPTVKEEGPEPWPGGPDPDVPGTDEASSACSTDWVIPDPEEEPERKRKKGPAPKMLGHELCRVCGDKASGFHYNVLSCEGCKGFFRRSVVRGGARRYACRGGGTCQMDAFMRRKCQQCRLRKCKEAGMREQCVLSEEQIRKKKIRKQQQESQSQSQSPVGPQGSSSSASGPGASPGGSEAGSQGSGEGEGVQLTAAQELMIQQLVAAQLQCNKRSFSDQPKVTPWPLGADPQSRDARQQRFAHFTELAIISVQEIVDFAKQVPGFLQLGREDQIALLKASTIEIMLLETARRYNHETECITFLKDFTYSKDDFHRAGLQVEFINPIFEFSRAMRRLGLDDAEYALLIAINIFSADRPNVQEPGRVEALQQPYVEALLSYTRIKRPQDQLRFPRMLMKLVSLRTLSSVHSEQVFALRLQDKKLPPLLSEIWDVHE
Sequence of Estrogen receptor (Homo sapiens) (P03372 whole entry, looked up, the tested form may be a part): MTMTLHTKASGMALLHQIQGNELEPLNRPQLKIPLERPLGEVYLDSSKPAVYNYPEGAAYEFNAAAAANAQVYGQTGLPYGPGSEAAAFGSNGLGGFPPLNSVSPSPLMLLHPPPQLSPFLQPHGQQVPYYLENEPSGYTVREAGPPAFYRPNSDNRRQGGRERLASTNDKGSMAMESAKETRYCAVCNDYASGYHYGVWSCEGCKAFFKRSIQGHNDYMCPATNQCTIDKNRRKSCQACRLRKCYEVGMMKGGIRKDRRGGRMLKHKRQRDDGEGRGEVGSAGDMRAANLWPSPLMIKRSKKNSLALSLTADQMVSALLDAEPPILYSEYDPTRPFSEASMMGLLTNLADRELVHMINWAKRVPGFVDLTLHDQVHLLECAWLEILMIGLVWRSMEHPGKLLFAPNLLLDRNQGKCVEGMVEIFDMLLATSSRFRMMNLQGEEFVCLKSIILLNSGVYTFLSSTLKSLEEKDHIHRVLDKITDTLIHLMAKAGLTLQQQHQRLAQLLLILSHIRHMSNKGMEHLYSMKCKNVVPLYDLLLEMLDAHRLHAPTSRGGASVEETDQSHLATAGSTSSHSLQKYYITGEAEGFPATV
Sequence of Nuclear receptor subfamily 4 group A member 2 (Homo sapiens) (P43354 whole entry, looked up, the tested form may be a part): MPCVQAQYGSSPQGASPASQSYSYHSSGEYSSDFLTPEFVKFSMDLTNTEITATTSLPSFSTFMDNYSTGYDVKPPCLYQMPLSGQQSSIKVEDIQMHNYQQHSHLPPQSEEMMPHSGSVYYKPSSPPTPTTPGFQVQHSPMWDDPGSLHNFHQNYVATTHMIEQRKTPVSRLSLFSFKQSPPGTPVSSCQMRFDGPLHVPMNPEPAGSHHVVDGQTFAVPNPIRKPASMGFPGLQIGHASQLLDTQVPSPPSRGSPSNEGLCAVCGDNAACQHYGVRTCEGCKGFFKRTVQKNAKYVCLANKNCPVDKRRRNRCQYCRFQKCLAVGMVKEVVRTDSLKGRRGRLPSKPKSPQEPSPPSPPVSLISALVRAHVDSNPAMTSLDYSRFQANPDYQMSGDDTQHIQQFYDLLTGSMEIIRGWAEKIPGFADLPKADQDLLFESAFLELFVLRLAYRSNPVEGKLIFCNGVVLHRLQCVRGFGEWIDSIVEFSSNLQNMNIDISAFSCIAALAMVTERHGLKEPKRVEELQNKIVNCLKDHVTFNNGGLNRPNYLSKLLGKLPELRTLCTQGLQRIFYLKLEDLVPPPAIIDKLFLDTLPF
Sequence of Glucocorticoid receptor (Homo sapiens) (P04150 whole entry, looked up): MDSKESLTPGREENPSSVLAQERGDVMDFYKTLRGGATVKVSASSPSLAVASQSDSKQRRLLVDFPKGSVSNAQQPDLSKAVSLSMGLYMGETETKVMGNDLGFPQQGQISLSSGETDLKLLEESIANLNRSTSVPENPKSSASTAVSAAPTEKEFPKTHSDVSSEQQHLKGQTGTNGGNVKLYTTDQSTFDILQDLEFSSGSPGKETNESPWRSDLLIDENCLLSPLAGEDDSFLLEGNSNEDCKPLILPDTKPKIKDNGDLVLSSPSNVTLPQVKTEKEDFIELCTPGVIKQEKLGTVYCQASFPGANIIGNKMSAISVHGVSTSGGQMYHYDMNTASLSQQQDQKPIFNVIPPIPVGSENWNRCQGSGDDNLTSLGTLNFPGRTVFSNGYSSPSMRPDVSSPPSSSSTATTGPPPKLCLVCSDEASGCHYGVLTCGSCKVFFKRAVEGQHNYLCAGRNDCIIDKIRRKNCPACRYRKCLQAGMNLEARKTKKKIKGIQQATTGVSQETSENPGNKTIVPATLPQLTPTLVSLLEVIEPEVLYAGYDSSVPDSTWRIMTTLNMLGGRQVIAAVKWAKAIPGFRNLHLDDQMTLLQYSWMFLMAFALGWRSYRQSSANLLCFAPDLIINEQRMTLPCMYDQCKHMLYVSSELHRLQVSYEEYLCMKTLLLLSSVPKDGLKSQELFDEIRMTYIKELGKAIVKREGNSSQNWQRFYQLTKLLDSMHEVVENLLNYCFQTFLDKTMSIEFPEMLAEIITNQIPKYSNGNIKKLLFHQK
Sequence of Transcriptional activator Myb (Homo sapiens) (P10242 whole entry, looked up): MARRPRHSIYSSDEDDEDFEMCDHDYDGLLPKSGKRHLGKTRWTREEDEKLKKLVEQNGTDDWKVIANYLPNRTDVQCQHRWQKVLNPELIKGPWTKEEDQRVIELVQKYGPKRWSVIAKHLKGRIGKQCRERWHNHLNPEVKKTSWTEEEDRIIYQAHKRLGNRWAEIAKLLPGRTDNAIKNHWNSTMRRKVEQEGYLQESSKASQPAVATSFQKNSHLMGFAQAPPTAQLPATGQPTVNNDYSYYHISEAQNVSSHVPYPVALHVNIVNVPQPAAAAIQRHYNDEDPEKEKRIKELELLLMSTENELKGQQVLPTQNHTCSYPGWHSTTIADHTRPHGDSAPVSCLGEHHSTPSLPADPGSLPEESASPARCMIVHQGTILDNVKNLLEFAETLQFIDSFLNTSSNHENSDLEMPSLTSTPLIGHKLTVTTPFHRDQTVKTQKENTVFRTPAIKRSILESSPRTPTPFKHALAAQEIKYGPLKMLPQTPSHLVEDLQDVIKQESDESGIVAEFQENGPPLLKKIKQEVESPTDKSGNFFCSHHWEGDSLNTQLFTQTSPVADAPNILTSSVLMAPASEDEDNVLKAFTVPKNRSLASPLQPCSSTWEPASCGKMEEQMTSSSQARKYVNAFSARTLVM
Sequence of Hepatocyte nuclear factor 4-alpha (Homo sapiens) (P41235 whole entry, looked up, the tested form may be a part): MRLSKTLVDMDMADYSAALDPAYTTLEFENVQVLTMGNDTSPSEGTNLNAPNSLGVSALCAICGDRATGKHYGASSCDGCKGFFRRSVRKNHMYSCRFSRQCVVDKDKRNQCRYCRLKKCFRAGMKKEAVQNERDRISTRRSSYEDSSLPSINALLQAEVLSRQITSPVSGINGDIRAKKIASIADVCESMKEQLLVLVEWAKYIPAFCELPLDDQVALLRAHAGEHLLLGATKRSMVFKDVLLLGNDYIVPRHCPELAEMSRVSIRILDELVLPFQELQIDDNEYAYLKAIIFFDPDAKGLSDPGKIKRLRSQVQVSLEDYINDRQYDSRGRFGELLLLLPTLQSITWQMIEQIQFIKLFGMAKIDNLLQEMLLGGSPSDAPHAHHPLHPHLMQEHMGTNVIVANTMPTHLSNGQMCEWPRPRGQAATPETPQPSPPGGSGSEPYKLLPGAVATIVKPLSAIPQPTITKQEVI
Sequence of Bile acid receptor (Homo sapiens) (Q96RI1 whole entry, looked up, the tested form may be a part): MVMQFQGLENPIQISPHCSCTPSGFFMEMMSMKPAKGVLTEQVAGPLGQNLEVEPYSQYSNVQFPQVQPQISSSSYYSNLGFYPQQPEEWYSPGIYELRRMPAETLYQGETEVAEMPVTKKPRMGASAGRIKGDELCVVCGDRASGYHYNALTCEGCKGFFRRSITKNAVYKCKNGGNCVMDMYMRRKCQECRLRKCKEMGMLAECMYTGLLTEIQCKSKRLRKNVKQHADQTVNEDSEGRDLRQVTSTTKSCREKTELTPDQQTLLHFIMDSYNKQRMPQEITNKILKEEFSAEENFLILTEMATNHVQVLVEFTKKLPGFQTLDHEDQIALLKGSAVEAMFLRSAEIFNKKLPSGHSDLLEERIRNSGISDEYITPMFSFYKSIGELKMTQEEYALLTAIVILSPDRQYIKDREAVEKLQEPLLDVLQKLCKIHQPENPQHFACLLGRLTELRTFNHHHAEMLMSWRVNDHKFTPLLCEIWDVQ
Sequence of Oxysterols receptor LXR-alpha (Homo sapiens) (Q13133 whole entry, looked up, the tested form may be a part): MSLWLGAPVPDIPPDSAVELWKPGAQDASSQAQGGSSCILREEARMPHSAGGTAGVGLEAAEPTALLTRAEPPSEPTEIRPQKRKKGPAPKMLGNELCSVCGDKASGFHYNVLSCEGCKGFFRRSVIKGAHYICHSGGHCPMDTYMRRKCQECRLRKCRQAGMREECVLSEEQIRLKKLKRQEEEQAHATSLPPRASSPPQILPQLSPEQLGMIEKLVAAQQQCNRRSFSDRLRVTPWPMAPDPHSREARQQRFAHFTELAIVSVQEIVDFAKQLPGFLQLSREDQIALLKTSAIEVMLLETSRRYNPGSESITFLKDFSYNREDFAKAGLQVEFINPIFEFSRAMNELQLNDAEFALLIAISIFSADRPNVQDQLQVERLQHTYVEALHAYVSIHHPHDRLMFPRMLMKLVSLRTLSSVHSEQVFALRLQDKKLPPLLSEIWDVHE

With `CCCCCCCC=O`, the call in assay [1], in assay [2], in [3], in [4], in assay [5] and in assay [6] was inactive. Besides, the call in assay [7], in assay [8], in assay [9] and in assay [10] was inactive.
In the case of `CC(CO)OC(C)CO` (centres undefined) (tested in a mixture with another compound), the molecule was classed as inactive in [1], in [2], in [3], in [4], in [5] and in assay [6]. Moreover, the result in [11], in assay [12] and in assay [10] was inactive.
On to `C1CCC(SSC2CCCCC2)CC1`, for which the molecule was called inactive in assay [1], in assay [2], in [3], in [4], in [6] and in assay [13]. The molecule was called inactive in [7] and in assay [10]. Moreover, the AC50 in [5] is 27.4 µM (active).
Take `Cc1ccccc1Cl`: the molecule was called inactive in assay [1], in [2], in assay [3], in assay [4], in assay [5] and in [6]. In addition, the call in [11], in assay [13], in [7], in assay [14] and in assay [10] was inactive.
In the case of `COCCOC[C@H](CC1(C(=O)NC2CCC(C(=O)O)CC2)CCCC1)C(=O)Oc1ccc2c(c1)CCC2` (some centres undefined), the result in [1], in [2], in assay [3], in assay [5], in assay [15] and in [6] was inactive. The molecule was classed as inactive in assay [16], in [17], in assay [18], in assay [7], in assay [14] and in assay [9]. Also, in assay [10], the call was inactive. Besides, in assay [4], the AC50 was 48.5 µM (active).
On to `O=C(O)Cc1ccccc1Nc1c(Cl)cccc1Cl`, for which the half-maximal activity concentration (AC50) in [1] was 40.6 µM (active); in assay [4] it was 16.2 µM (active). Further, the call in assay [2], in [3], in assay [5], in [6], in assay [19] and in [16] was inactive. Moreover, the molecule was classed as inactive in assay [12], in assay [9] and in assay [10].
`CCCCOC(=O)CCCCCCCCC(=O)OCCCC`: in assay [1], the AC50 is 146 µM (active). The call in assay [2], in assay [3], in assay [4], in assay [5], in assay [6] and in assay [19] was inactive. Moreover, the molecule was called inactive in [16], in assay [8] and in assay [10].
As for `COC(=O)c1ccc(O)cc1`, the molecule was called inactive in assay [1], in assay [2], in assay [3], in [4], in [6] and in [13]. Moreover, the molecule was called inactive in assay [7], in [14], in assay [12], in [9] and in [10]. Moreover, the AC50 in assay [5] was 63.8 µM (active).
On to `O=c1[nH]cc(F)c(=O)[nH]1`, for which the molecule was classed as inactive in assay [1], in assay [2], in assay [3], in assay [4], in assay [6] and in assay [19]. Further, the result in assay [18], in [12], in [9] and in [10] was inactive. Besides, the AC50 in assay [5] is 26.1 µM (active).
In the case of `Cc1nc(-c2ccc3c(c2)CCN(CCC2CCC(NC(=O)/C=C/c4ccc(F)cc4)CC2)CC3)no1` (centres undefined), the molecule was classed as inactive in assay [1], in assay [2], in assay [3], in assay [4], in [5] and in assay [6]. Moreover, the molecule was classed as inactive in assay [18], in assay [11], in assay [14] and in assay [10].
Regarding `CC(=O)Oc1ccccc1C(=O)O`, the AC50 is 162 µM (active) in [1]; 82.9 µM (active) in [4]; 71.6 µM (active) in assay [13]; 100 µM (active) in assay [7]; 100 µM (active) in assay [9]. In addition, the call in assay [2], in assay [3], in assay [5], in assay [6], in assay [18] and in assay [8] was inactive. Further, in assay [10], the result was inactive.
